# Laboratory results as given in ChEMBL document CHEMBL4296182, “CO-ADD screening of NIH NCI Diversity Set V”.
# Tested on: Escherichia coli
# Assay: Antibacterial activity against Escherichia coli ATCC 25922 (CO-ADD:GN_001); MIC in CAMBH media using NBS plates, by Resazurin F(560/590)
# Type: functional
# Conditions: Concentration 20 uM, ASSAY_TEST Inhibition of Bacterial Growth, detection method Resazurin, Fluorescence (ex560/em590), MEDIA CAMHB, plate type 384well, CORNING #3640, time 18 hr
row,Structure (SMILES),Inhibition [%]
1,CC1CCC(C(C)C)C(NC(=O)c2ccncc2)C1 (centres undefined),6.28
2,Cc1ccc(C)c(-n2c(-c3ccc(Br)cc3)cs/c2=N\C(=O)c2ccccc2F)c1,6.4
3,O=C1C(Br)=Cc2cccc3cccc1c23,6.58
4,Cn1ncc2c(Nc3ccc(Br)cc3)nc(Nc3ccc(Br)cc3)nc21,12.54
5,NC(=O)c1cc(C(N)=O)nc(Cl)n1,10.33
6,O=S(=O)(O)c1ccc(/N=N/c2ccccc2)cc1,5.47
7,CCOC(=O)Nc1cc2c(c(N)n1)N=C(c1ccccc1)CN2,8.87
8,Cc1nc2ccc(Cl)cn2c1[N+](=O)[O-],-8.75
9,CC(C)(C)c1ccc(C(=O)Nc2ccc(S(N)(=O)=O)cc2)cc1,7.06
10,O=C(O)c1cnn2c(S)ncnc12,9.48
11,c1ccc(-c2nnc3oc(-c4cccs4)nn23)cc1,4.88
12,Clc1ccccc1-c1nc(-c2ccncc2)no1 [PIFEXOLE],7
13,COC1OC(O)C(NC(=O)C(F)(F)F)CC1O (centres undefined),5.88
14,C=CCNC(=O)C1COc2ccccc2O1 (centres undefined),0.51
15,Cn1c(=O)c2c(nc(Cc3ccc(N)cc3)n2C)n(C)c1=O,1.69
16,CSc1nc(C)cc(S)n1,3.46
17,O=C(OCC(O)COC(=O)c1cccnc1)c1cccnc1,2.79
18,CN1CCN(C(=O)Nc2ccc([N+](=O)[O-])cc2)CC1,0.54
19,CCCc1cc(=O)oc2c3c(c4c(c12)OC(C)(C)C=C4)OC(C)[C@H](C)[C@@H]3O (some centres undefined),11.63
